PINK1 modulator: modulators of PINK1 expression | PINK1 immunofluorescence, high-content cytometry, 24 h | Potency, µM (highest dose often 76.6 µM), inactives show top-dose activation (PINK1 increase), actives largely listed as activators | 0.2% of 410,000 active; active means well fitted activation curve with a large enough effect; inconclusive means small, poorly fitted or top-dose-only effect; cell line not stated here; further: potency means the concentration at half of the fitted maximal effect; % of control where 0% means no effect; nearly all actives have a fitted effect of over 65% in size
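Stable cell line, 250 cells/well, 12 h attachment; compounds pinned at 5 concentrations, 24 h; CCCP control. Fixed with nuclear dye, primary antibodies 12 h at 10 degrees C, secondary plus cell stain; laser-scanning cytometer read.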
ATXN viability: cell viability loss in ATXN counter-screen | 0.49% of 400,000 active | AID 651635 | S2 cells (HEK-293 line with an ATXN2-luciferase reporter) viability, CellTiter-Fluor protease fluorescence, 24 h | Potency, µM (titrated, usually from 56.7 µM), hits mostly cytotoxic; further: potency means the concentration at half of the fitted maximal effect; nearly all actives have a fitted effect of over 40% in size
MCF10A rerep: DNA re-replication induction in MCF 10a cells. 2.9% of 350,000 active. Potency, µM (top dose mostly 46.1 µM), inactives show top-dose activity, positive = re-replication, actives largely listed as activators. MCF 10A DNA re-replication, Hoechst nuclear intensity, 48 h; further: potency means the concentration at half of the fitted maximal effect; % of control where 0% means no effect; nearly all actives have a fitted effect of over 50% in size
SW480 rerep: induces DNA re-replication in SW480 colon adenocarcinoma cells. 1.8% of 340,000 active. SW480 DNA re-replication, Hoechst DNA content imaging, 48 h. Potency, µM (series often up to 46.1 µM), without a hit: at the top dose re-replication activation, usual class: activators; further: potency means the concentration at half of the fitted maximal effect; % of control where 0% means no effect; nearly all actives have a fitted effect of over 55% in size
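First, 250 cells per well were seeded. Next, compound or vehicle (23 nL) was pinned in, plates sat 48 hr at 37 C. Finally Hoechst was added for 40 min before fluorescence scanning.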
ATXN2 expr inh: inhibitors of ATXN2 expression; HEK-293 ATXN2-luciferase reporter, luminescence, 24 h; Potency, µM (highest dose often 57 µM), for the others: at the top dose activity change, negative = inhibition, usual class: inhibitors; 0.72% of 360,000 active; AID 1745845; further: potency means the concentration at half of the fitted maximal effect; on the % scale 0 is the no-effect control and ±100 the full control effect; nearly all actives have a fitted effect of over 55% in size
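qHTS (up to 57 uM final) was run with 24 h compound exposure of reporter cells at 37 °C. Each well was multiplexed: SteadyGlo luminescence measured ATXN2-luciferase expression after a fluorogenic Gly-Phe-AFC viability readout (25 uM final).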
IL-1B inflam inh: inhibitors of inflammasome signaling (IL-1 beta secretion) | 4.7% of 360,000 active | activity change, % at 57.5 µM | AID 743279 | THP-1 LPS/ATP IL-1B secretion, AlphaLISA, 16 h; hits give low values; in the data active means activity change below about -50%; inconclusive means mostly about -30% to -49%; further: on the % scale 0 is the no-effect control and ±100 the full control effect
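Secreted IL-1B measured by AlphaLISA bead assay after 16 h compound exposure of THP-1 cells; compounds (final up to 57.5 uM) added 1 h before LPS (250 ng/mL) and ATP (1.25 mM) stimulation; lower signal means less secretion.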
* hit, by the source's call; i = inactive; ? = inconclusive; · = no result shown; [ ] = another dose, or the depositor's remark. This is a sample that favours compounds with a hit; in the whole collection about 7.1% have one here. Unless noted, the call rests on the fitted dose curve; in most records, active means well fitted curve in the direction sought with a large enough effect; inconclusive means small, poorly fitted or top-dose-only effect, or another doubt; inactive means no such curve, though single readings can be large; an effect the other way counts as inactive or inconclusive.

SMILES | PINK1 modulator | ATXN viability | MCF10A rerep | SW480 rerep | ATXN2 expr inh | IL-1B inflam inh
O=C(CSc1ccccc1C(=O)O)NC1CCCCCC1 | -1.0% | i | 6.4% | -29.7% | 16.7% | 18.9
COCCNC(=O)C(=O)NCC1OCCN1S(=O)(=O)c1cc(F)ccc1F (stereo unspecified) | -0.7% | i | 0.4% | -3.6% | -5.8% | 25.6
COc1ccc([N+](=O)[O-])cc1NC(=O)Nc1ccc(OC)c(OC)c1 | 3.4% | i | 18.4% | -1.0% | ? | -84.6*
COc1cc(CNCCO)cc(Cl)c1OCc1ccccc1Cl | -1.1% | i | 2.6%[9.22 µM] | ? | -6.6% | -90.8*
O=C(c1ccc(F)c(F)c1)N1CCOc2ccc(CN3CCN(Cc4ccccn4)CC3)cc2C1 | 0.1% | i | · | · | · | ·
Cc1cc([C@@H](C)Nc2ccccc2C(=O)O)c2nc(N3CCOCC3)cc(=O)n2c1 | · | · | · | · | -3.9%[116 µM] | ·
NS(=O)(=O)c1ccc(SCc2ccccc2)nc1 | 1.2% | i | -0.5% | 2.2% | 12.5% | ?
CCN1C(=O)S/C(=C/c2ccsc2)C1=O | -0.6% | i | ? | 5.8% | 12.4% | -25.7
O=C(CCN1C(=O)/C(=C/c2ccccc2Cl)SC1=S)NN1CCOCC1 | 0.5% | i | 3.2% | 24.2% | 2.4% | -19.8
CCCCn1c(N)c(N(CC(C)C)C(=O)c2ccc(-c3ccc(Cl)cc3)o2)c(=O)[nH]c1=O | -0.4% | ? | 23.1µM* | -7.5% | ? | ?
COCC(C)OC(=O)C(C#N)c1nc2ccccc2nc1N1CCN(Cc2ccccc2)CC1 (stereo unspecified) | 0.6% | i | 1.0% | 14.8% | -11.6% | -55.9*
Cc1c(C(=O)NCc2cccc(Cl)c2)sc(=O)n1Cc1ccc(F)cc1 | 3.9% | i | · | · | -24.1% | -57.9*
Cc1cnc(C)c(-c2ccc(O)c(CN3CCN(C=O)CC3)c2)n1 | -0.6% | i | · | · | · | ·
COc1cccc(C(=O)N2CCC2(C)C(=O)O)c1 (stereo unspecified) | 0.5% | i | · | · | -1.2% | 0.0
CCOC(=O)Cn1cc(C(=O)C(C)(C)C)c2ccccc21 | -0.6% | i | -14.5% | -6.8% | -12.5% | 0.0
CCOc1cc(CNCCN2CCOCC2)ccc1OCc1ccccc1Cl | 3.7% | ? | 14.0% | 20.6µM* | -32.8% | ?
COc1ccccc1N=c1oc2cc(O)ccc2cc1C(=O)NCC1CCCO1 (stereo unspecified) | 0.4% | i | 7.2% | 12.8% | -13.2% | -0.8
CCOC(=O)c1c(NC(=O)Nc2ccc(C)cc2)sc2c1CCN(C)C2 | ? | · | ? | 18.4µM* | -2.5% | ·
CS(=O)(=O)c1ccc(-c2cccc3c2OC(CNC(=O)c2ccnc(Cl)c2)C3)cc1 (stereo unspecified) | -1.0% | i | · | · | · | ·
COc1ccc(OC)c(NC(=O)c2c(N3CCCC3=O)c3cc(OC)ccc3n2C)c1 | 1.1% | i | · | · | -1.2% | ·
Cc1ccccc1CS(=O)(=O)c1ncc(Cl)c(C(=O)Nc2ccc(F)cc2)n1 | 0.6% | · | ? | -4.3% | · | -97.5*
CC(C)(C)NC(=O)c1ccc(COc2ccc(Cl)cc2Cl)o1 | 3.5% | i | ? | 6.0% | ? | -69.1*
Cc1ccc(NC(=O)c2ncn(CC(=O)N[C@H](C)c3cccc4ccccc34)n2)cc1C | 6.5% | i | -0.4% | -10.0% | -15.3% | 10.6
Cc1cccc(O)c1C | -0.1% | i | 10.3% | -1.3% | -5.5% | -3.5
CCCC1C(=O)Nc2ccccc2N1C(=O)c1ccc(C(C)(C)C)cc1 (stereo unspecified) | 3.2% | i | 25.9µM* | ? | -14.3% | -82.1*
SMILES | PINK1 modulator | ATXN viability | MCF10A rerep | SW480 rerep | ATXN2 expr inh | IL-1B inflam inh
CC(=O)N1c2ccccc2C(=O)C1N1CCN(c2ccccc2F)CC1 (stereo unspecified) | -0.1% | · | · | · | · | ·
CCOc1ccc(NC(=O)c2nc(S(=O)(=O)Cc3ccccc3C)ncc2Cl)cc1 | 11.3% | · | · | · | · | ·
COc1ccc(OC)c(S(=O)(=O)NCCc2sc(-c3cccnc3)nc2C)c1 | -0.1% | i | · | · | 20.7% | ·
COc1cc2[nH]c3c(Cl)ncnc3c2cc1OC | -0.7% | i | 13.5% | -0.2% | 5.8% | -61.1*
Cc1ccc(C(=O)N/C(=C\c2ccc(-c3cccc([N+](=O)[O-])c3)o2)C(=O)NCCCN(C)C)cc1 | -1.1% | ? | 1.4% | 0.2% | ? | -67.7*
CN(C)S(=O)(=O)c1cccc(NC(=O)CSc2nc3c(cc2C#N)C(=O)CC(C)(C)C3)c1 | 9.7% | i | 14.6µM* | 16.4µM* | -38.5% | -58.4*
COCCNC(=O)CCSCc1ccccc1F | -0.9%[38.3 µM] | i | 4.11µM* | ? | 6.5% | 16.9
CC(C)Oc1ccc(C(CCNCc2ccc(O)cc2)c2ccccc2)cc1 (stereo unspecified) | -1.2% | · | ? | 18.0% | ? | -91.3*
CCCCn1c(=O)[nH]c(=O)c2c1nc(Cn1ncc(Cl)c(Cl)c1=O)n2CCC | 0.1% | ? | ? | ? | ? | -104.0*
O=C(/C=C/c1ccc2c(c1)OCO2)c1ccc[nH]1 | 0.9% | i | -1.9% | 3.0% | 74.7% | -94.7*
CC(=O)c1ccc(NC(=O)CCc2c(C)nn(-c3ccc4nncn4n3)c2C)cc1 | 7.5% | · | · | · | · | ·
Cc1ccc(OCc2nc(-c3ccc(C(=O)NCCc4ccc(S(N)(=O)=O)cc4)cc3)oc2C)cc1 | 8.8% | i | · | · | -7.6% | ·
COc1ccc2c(c1)NC(c1ccc(OCC(C)C)cc1)=NC(c1ccncc1)=N2 | 4.0% | i | · | · | -9.7% | ·
O=S(=O)(N=Cc1c(O)ccc2ccccc12)c1cccs1 | · | · | · | · | 47.2% | ·
Cc1cc(C)nc(Sc2nc(Nc3ccccc3)nc(Sc3nc(C)cc(C)n3)n2)n1 | 1.7% | i | ? | ? | 13.5% | -53.7*
Cc1noc(NS(=O)(=O)c2ccc(NC(=O)CSc3nc4c(cc3C#N)CCCCC4)cc2)c1C | -0.7%[38.3 µM] | i | 20.6µM* | 18.3% | 10.2% | 1.3
CN(C)c1nc(CN2CCCCC2c2cccnc2)nc2ccccc12 (stereo unspecified) | 1.3% | i | · | · | · | ·
CCCCOc1ccc(C)cc1CN(CCO)CCO | -1.4%[38.3 µM] | i | -0.9% | 5.4% | -8.0% | -1.5
COc1ccc(NC(=O)CSc2ncc3c(n2)-c2ccccc2N(Cc2ccc(C)cc2)S3(=O)=O)cc1Cl | 3.2% | ? | · | · | -0.5% | ·
CCCCOc1cccc(C(=O)Nc2ccc(NC(=O)c3cccs3)cc2)c1 | -2.2% | 17.8µM* | 7.31µM* | 6.51µM* | ? | 27.9

Source: PubChem BioAssay
